For 34 targets, log2 fold change results are on record in the supplement of paper PMC10849652.

Targets with a hit are over-represented here; the source holds about 7,900 in all. About 0.6% of all pairs of compound and target were hits.

UniProt Q15121, sequence (Q15121 whole entry, looked up): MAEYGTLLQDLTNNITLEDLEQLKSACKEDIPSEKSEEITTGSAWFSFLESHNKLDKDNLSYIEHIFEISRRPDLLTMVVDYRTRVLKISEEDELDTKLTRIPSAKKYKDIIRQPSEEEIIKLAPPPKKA
UniProt Q9NR22, sequence (Q9NR22 whole entry, looked up): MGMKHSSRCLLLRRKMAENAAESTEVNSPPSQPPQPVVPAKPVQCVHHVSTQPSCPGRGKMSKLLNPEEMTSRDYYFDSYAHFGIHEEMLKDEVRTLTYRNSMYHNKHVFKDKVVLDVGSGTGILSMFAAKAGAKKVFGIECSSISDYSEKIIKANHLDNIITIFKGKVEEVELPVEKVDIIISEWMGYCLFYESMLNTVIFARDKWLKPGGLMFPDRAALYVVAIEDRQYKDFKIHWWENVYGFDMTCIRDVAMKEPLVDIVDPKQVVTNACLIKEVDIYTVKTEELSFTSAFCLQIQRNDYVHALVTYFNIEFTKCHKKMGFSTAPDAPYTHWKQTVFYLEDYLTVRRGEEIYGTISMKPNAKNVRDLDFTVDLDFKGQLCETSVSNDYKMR
UniProt P09874, sequence (P09874 whole entry, looked up): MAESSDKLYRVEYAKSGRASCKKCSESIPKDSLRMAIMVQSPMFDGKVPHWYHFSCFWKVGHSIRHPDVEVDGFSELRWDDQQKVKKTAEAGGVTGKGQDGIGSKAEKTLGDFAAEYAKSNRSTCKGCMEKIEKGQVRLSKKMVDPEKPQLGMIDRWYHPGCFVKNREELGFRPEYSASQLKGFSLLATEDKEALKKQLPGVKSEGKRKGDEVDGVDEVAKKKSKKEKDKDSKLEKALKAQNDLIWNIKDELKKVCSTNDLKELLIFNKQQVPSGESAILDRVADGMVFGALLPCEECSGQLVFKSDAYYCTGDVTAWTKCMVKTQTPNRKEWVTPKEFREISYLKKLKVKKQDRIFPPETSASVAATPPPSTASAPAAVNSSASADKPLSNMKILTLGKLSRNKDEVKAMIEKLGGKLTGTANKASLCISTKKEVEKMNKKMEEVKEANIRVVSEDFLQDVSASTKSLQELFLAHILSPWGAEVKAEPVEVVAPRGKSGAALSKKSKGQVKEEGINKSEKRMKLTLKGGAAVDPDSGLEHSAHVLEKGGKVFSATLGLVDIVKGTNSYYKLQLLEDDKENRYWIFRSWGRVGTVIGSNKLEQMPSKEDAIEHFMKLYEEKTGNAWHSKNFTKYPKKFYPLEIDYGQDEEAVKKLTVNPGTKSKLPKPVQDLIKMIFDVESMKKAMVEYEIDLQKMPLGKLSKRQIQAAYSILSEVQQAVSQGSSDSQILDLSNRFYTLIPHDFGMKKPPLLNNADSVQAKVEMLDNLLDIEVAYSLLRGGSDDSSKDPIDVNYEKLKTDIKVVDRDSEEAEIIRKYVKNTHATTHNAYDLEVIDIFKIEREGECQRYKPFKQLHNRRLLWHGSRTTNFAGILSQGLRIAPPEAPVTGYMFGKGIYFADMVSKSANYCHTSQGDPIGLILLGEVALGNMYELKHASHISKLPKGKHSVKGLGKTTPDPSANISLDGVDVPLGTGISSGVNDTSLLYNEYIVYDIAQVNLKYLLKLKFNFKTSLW
UniProt Q86TB9, sequence (Q86TB9 whole entry, looked up): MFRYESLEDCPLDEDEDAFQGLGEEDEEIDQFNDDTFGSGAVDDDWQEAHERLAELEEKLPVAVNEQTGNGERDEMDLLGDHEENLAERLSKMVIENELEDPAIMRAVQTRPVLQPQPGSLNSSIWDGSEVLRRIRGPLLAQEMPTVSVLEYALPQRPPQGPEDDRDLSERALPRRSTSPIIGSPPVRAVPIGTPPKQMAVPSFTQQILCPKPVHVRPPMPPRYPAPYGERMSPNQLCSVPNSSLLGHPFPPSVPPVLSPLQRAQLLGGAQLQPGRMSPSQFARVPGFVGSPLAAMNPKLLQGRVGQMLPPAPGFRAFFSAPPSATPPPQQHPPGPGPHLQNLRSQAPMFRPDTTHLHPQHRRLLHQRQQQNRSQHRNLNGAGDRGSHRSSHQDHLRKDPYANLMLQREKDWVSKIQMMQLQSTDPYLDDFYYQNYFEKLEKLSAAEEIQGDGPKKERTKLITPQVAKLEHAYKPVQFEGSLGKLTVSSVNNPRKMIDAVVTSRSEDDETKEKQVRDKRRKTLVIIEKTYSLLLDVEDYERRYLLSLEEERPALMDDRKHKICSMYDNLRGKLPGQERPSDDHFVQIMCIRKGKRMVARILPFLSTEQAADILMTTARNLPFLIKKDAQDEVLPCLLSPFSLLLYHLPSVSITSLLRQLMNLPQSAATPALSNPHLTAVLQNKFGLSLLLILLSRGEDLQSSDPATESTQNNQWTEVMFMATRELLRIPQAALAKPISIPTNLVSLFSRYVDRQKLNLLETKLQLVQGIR
UniProt Q86UU1, sequence (Q86UU1 whole entry, looked up): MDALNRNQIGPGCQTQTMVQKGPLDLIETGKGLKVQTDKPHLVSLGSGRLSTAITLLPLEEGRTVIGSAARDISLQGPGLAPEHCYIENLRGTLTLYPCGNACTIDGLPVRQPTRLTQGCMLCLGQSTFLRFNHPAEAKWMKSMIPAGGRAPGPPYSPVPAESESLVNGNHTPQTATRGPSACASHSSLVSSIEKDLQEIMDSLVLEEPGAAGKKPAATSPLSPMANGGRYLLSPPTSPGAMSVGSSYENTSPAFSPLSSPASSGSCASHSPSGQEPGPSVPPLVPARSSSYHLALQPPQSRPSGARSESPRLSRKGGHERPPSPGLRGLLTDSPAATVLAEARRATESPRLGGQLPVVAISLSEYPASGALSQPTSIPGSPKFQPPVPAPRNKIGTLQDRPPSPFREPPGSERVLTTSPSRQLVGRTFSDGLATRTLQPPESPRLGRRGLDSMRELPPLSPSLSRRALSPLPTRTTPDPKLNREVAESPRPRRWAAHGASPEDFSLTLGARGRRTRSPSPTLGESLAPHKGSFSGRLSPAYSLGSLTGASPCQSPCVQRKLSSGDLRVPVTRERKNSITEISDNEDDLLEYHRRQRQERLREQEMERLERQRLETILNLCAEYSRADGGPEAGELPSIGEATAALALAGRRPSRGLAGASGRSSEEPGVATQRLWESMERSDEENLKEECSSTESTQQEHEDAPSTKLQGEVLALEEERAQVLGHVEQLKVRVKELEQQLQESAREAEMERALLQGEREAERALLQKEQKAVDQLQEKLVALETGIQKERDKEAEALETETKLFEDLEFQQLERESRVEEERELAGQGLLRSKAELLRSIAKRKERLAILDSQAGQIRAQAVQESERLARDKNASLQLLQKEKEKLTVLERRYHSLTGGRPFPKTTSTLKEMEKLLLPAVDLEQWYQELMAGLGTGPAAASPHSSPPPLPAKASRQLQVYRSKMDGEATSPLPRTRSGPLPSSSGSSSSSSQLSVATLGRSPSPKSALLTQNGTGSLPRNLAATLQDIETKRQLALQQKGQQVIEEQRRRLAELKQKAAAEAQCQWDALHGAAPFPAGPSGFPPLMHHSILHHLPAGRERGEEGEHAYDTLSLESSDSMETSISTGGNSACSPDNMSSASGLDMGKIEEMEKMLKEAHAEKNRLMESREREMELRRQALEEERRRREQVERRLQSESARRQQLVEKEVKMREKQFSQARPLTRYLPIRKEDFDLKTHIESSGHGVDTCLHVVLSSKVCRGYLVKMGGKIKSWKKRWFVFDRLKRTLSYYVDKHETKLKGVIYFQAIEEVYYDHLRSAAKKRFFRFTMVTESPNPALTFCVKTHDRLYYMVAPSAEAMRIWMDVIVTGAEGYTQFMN
UniProt P13861, sequence (P13861 whole entry, looked up): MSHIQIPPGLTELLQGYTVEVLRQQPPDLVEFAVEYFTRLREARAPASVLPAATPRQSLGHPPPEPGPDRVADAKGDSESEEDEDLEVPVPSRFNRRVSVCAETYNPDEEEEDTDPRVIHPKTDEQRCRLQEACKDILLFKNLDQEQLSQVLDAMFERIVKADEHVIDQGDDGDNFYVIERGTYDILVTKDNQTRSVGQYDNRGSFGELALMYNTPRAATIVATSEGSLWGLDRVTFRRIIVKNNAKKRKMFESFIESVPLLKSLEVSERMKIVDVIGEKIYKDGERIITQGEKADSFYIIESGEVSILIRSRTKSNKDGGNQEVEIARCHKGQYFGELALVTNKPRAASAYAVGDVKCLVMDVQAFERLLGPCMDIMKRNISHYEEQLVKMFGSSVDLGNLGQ
UniProt Q9H5K3, sequence (Q9H5K3 whole entry, looked up): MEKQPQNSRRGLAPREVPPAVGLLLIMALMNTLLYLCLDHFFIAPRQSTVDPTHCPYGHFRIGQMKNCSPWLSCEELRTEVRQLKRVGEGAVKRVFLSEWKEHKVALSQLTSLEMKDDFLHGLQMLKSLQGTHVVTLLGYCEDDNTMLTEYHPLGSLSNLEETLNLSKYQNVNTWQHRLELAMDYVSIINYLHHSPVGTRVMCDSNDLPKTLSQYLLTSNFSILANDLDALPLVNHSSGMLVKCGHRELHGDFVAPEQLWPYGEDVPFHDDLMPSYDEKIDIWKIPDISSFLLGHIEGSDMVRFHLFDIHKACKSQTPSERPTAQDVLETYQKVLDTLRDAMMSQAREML
UniProt Q14442, sequence (Q14442 whole entry, looked up): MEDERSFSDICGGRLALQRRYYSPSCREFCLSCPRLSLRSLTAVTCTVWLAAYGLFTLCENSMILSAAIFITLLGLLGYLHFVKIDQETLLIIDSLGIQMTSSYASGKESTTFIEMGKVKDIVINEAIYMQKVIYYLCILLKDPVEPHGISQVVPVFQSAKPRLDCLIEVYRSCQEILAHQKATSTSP
UniProt P54619, sequence (P54619 whole entry, looked up): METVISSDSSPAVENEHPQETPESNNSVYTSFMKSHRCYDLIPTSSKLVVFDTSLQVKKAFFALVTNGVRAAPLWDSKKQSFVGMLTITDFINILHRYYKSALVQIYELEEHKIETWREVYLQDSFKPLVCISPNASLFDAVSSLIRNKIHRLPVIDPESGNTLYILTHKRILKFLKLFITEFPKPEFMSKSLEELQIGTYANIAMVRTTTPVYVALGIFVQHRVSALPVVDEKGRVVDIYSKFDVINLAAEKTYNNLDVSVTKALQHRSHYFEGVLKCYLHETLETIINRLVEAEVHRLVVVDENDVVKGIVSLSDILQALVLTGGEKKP

Compound in one assay: CN1C2=C(C3=C1C(=O)N(N=C3)CC4=CC(=CC=C4)N)SC(=C2)S(=O)C
Kind of assay: log2 fold change, soluble protein after heating vs DMSO (PISA); higher = thermal stabilisation; K562 cells, 10 uM, 30 min; active = over 0.2 and 3.5 SD of the protein, either way, in both replicates (recomputed). A digest of the protocol: (§1)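 For each measurement, 10 μM compound was applied for 30 min to K562 cells at 2×10^6 cells/mL. Aliquots were heated for 3 min across 48°C-58°C, pooled, and extracted in PBS with 0.5% NP-40 at 4°C; the supernatant after 21,000xg for 90 min was soluble protein. This was quantified by TMTpro 16plex LC-MS/MS with channel sums equalised, and thermal stability was reported relative to control samples from duplicates, on a log2 fold-change scale.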
For the target PHKA1 (UniProt P46020), the log2 fold change was 0.112 (inactive).

Take POLR2E (UniProt P19388): the log2 fold change is 0.092 (inactive).

On to PRMT8 (UniProt Q9NR22), for which the log2 fold change is -0.117 (inactive).

Take PRKAR2A (UniProt P13861): the log2 fold change is 0.077 (inactive).

With PATL1 (UniProt Q86TB9), the log2 fold change is 0.104 (inactive).

For the target PARP1 (UniProt P09874), the log2 fold change was 0.027 (inactive).

Regarding PHLDB1 isoform 2 (UniProt Q86UU1), the log2 fold change was -0.022 (inactive).

In the case of QRICH1 (UniProt Q2TAL8), the log2 fold change is 0 (inactive).

As to PEA15 isoform 2 (UniProt Q15121), the log2 fold change was -0.002 (inactive).

Compound in a further assay: CN1CCC(CNc2ccc3ncc(-c4cccc(OC(F)(F)F)c4)n3n2)CC1
The description is as above. A digest of the protocol: as §1
Take PKM isoform 2 (UniProt P14618): the log2 fold change is -0.046 (inactive).

Take POLB (UniProt P06746): the log2 fold change was -0.156 (inactive).

With PPP2R5A (UniProt Q15172), the log2 fold change is -0.305 (active).

On to POMK (UniProt Q9H5K3), for which the log2 fold change is -0.082 (inactive).

Consider PRKAG1 isoform 3 (UniProt P54619), for which the log2 fold change was -0.299 (active).

In the case of PSMB9 (UniProt P28065), the log2 fold change is 0.051 (inactive).

In the case of PTGFRN (UniProt Q9P2B2), the log2 fold change was 0.181 (inactive).

As for PGK2 (UniProt P07205), the log2 fold change is 0.06 (inactive).

Consider PIGH (UniProt Q14442), for which the log2 fold change was 0.051 (inactive).

Regarding PNN (UniProt Q9H307), the log2 fold change is -0.042 (inactive).

With PPP2R5B (UniProt Q15173), the log2 fold change was -0.529 (active).

PLIN2 (UniProt Q99541): the log2 fold change is -0.699 (active).

Turning to POGZ (UniProt Q7Z3K3), the log2 fold change was 0.063 (inactive).

Turning to PRMT3 (UniProt O60678), the log2 fold change was -0.953 (active).

As for PEX16 isoform 2 (UniProt Q9Y5Y5), the log2 fold change was -0.124 (inactive).

As for PTEN isoform 2 (UniProt P60484), the log2 fold change is -0.098 (inactive).

Turning to PPP1R12C (UniProt Q9BZL4), the log2 fold change was 0.029 (inactive).

In the case of PSMB4 (UniProt P28070), the log2 fold change is 0.057 (inactive).

On to PDPK1 (UniProt O15530), for which the log2 fold change is -0.275 (inactive).

For the target PHKA1 (UniProt P46020), the log2 fold change is -0.045 (inactive).

Consider POLR2E (UniProt P19388), for which the log2 fold change is 0.09 (inactive).

As for PRMT8 (UniProt Q9NR22), the log2 fold change is -0.009 (inactive).

With PRKAR2A (UniProt P13861), the log2 fold change was 0.023 (inactive).

As for PATL1 (UniProt Q86TB9), the log2 fold change is -0.445 (active).

For the target PARP1 (UniProt P09874), the log2 fold change is -0.146 (inactive).

PHLDB1 isoform 2 (UniProt Q86UU1): the log2 fold change was -0.585 (active).

Take PEA15 isoform 2 (UniProt Q15121): the log2 fold change is 0.039 (inactive).

Compound in a further assay: CN1CCN(CCOc2cc(OC3CCOCC3)c3c(Nc4c(Cl)ccc5c4OCO5)ncnc3c2)CC1 [saracatinib]
Described as above. A digest of the protocol:
as §1
On to PKM isoform 2 (UniProt P14618), for which the log2 fold change is 0.202 (inactive).

In the case of PDIK1L (UniProt Q8N165), the log2 fold change is -0.062 (inactive).

On to POLR2C (UniProt P19387), for which the log2 fold change is -0.096 (inactive).

For the target POLB (UniProt P06746), the log2 fold change is -0.21 (inactive).

Consider PPP2R5A (UniProt Q15172), for which the log2 fold change is -0.03 (inactive).

Turning to POMK (UniProt Q9H5K3), the log2 fold change was -0.047 (inactive).

Take PRKAG1 isoform 3 (UniProt P54619): the log2 fold change is -0.016 (inactive).

For PTGFRN (UniProt Q9P2B2), the log2 fold change was 0.029 (inactive).

Regarding PGK2 (UniProt P07205), the log2 fold change is -0.196 (inactive).

For the target PIGH (UniProt Q14442), the log2 fold change was -0.099 (inactive).

For PTP4A2 (UniProt Q12974), the log2 fold change was -0.038 (inactive).

In the case of PNN (UniProt Q9H307), the log2 fold change was -0.037 (inactive).

As to PPP2R5B (UniProt Q15173), the log2 fold change is -0.161 (inactive).

For PLIN2 (UniProt Q99541), the log2 fold change is -0.033 (inactive).

As for PNPLA4 (UniProt P41247), the log2 fold change is -0.267 (inactive).

Consider POGZ (UniProt Q7Z3K3), for which the log2 fold change was -0.134 (inactive).

On to PRMT3 (UniProt O60678), for which the log2 fold change was 0.021 (inactive).

Turning to PEX16 isoform 2 (UniProt Q9Y5Y5), the log2 fold change is 0.038 (inactive).

In the case of PIK3CD (UniProt O00329), the log2 fold change was -0.124 (inactive).

For the target PPP1R12C (UniProt Q9BZL4), the log2 fold change is -0.115 (inactive).

As to POLR2M (UniProt Q6EEV4), the log2 fold change is 0.011 (inactive).

In the case of PSMB4 (UniProt P28070), the log2 fold change was -0.012 (inactive).

For the target PDPK1 (UniProt O15530), the log2 fold change is -0.008 (inactive).

On to PHKA1 (UniProt P46020), for which the log2 fold change was -0.12 (inactive).

As to POLR2E (UniProt P19388), the log2 fold change is -0.077 (inactive).

As to PRMT8 (UniProt Q9NR22), the log2 fold change was 0.015 (inactive).

Consider PRKAR2A (UniProt P13861), for which the log2 fold change was 0.034 (inactive).

In the case of PATL1 (UniProt Q86TB9), the log2 fold change is -0.075 (inactive).

In the case of PARP1 (UniProt P09874), the log2 fold change is -0.025 (inactive).

For the target PHLDB1 isoform 2 (UniProt Q86UU1), the log2 fold change was -0.02 (inactive).

As to QRICH1 (UniProt Q2TAL8), the log2 fold change is -0.019 (inactive).

As for PEA15 isoform 2 (UniProt Q15121), the log2 fold change is 0.05 (inactive).
